TTR transcr act: TTR transcription activation, primary screen | activation, % at 16.7 µM | actives 1.3% (n = 92,000) | SH-SY5Y TTR promoter Gaussia luciferase, luminescence; 100% = recombinant luciferase protein wells | AID 1117267;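 active = activation above the mean of all tested compounds plus 3 SD, cut at about 9.5% in these data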;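 note: cells exposed to compounds for one day before reading; 0% = median of all test compound wells on the plate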
TTR inh HuH7: HuH7 TTR transcription inhibition, counter-screen | AID 1117279 | HuH7 TTR promoter-Gaussia luciferase reporter, luminescence | inhibition, % at 16.7 µM | shares compounds with TTR transcr act | actives 4% (n = 1,100);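 active = average inhibition above the solvent-only control wells' mean plus 3 SD, cut at about 15% in these data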;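 note: 0% = cells with DMSO only and 100% = cells with inhibitor control FD; inhibitors lower well luminescence so higher value means more inhibition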
TTR up confirm: confirmation of human transthyretin transcription activators; shares compounds with TTR transcr act; SHSY5Y TTR promoter Gaussia luciferase, luminescence; 100% = purified Lucia enzyme wells, no cells; activation, % at 16.7 µM; 1,100 tested, under 10 active;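 active = mean activation above a set limit taken from the earlier primary screen, cut at about 11% in these data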;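 note: 0% = DMSO-treated cells and 100% = recombinant Lucia luciferase without cells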
* = called active by the depositor. Only a selection was taken, and hits are over-represented in it overall.

SMILES	TTR transcr act	others
COC(=O)C1CN(CC(C)C)CCS(=O)(=O)N1Cc1cccc(Cl)c1 (configuration not stated)	2
CCC(CC)c1nnc(NC(=O)CCN2C(=O)c3ccccc3C2=O)s1	15*	TTR inh HuH7=-18;TTR up confirm=0
CSc1nc(NCC(C)C)nc(N2CCOCC2)n1	15*	TTR inh HuH7=-3;TTR up confirm=0
COC(=O)c1[nH]c2cccc(OC)c2c1NC(=O)CCN1CCN(c2ccccc2F)CC1	-4
O=S1(=O)c2ccc(Br)cc2OC[C@@H](c2ccccc2)N1Cc1cn(CCC2OCCCO2)nn1	-1
Cn1nc(Cc2n[nH]c(=S)n2C)c2ccccc2c1=O	-2
O=C(CSc1ncnc2nc[nH]c12)c1ccc([N+](=O)[O-])cc1	29*	TTR inh HuH7=2;TTR up confirm=-1
Cc1ccc(S(=O)(=O)N(C)C[C@@H]2Oc3ccc(NC(=O)Cn4cnnn4)cc3C(=O)N([C@@H](C)CO)C[C@H]2C)cc1	21*	TTR inh HuH7=-12;TTR up confirm=-1
Cc1c(C2(O)CCCCC2)[nH]c2ccc(C(F)(F)F)cc12	-4
COc1ccc(Nc2nc(Cl)nc(Nc3ccc(OC)cc3)n2)cc1	-2
O=C(Nc1ccc2c(c1)OCO2)C1CC(=O)N(CCc2ccccc2)C1 (configuration not stated)	-2
C[C@H]1[C@H](NC(=O)c2cccc(C(F)(F)F)c2)CC[C@@]23CCCN2C(=O)CCC[C@@H]13	-1
N#CCSc1ccc(-c2nc3ccccc3[nH]2)cn1	-3
O=C1NC(Cc2ccccc2)c2nc3cc(F)ccc3c(=O)n2-c2cc(Cl)ccc21 (configuration not stated)	-3
CN(C(=O)c1ccc(NC(=O)Cc2cccc(NC(=O)C3CCCN(C(=O)C4CCCC4)C3)c2)cc1)C1CCCC1 (configuration not stated)	0
COc1ccc(N(C(C)C(=O)N/N=C/c2ccc(OC)c(OC)c2)S(C)(=O)=O)cc1 (configuration not stated)	-1
CCN(c1ccccc1)S(=O)(=O)c1ccc(Cl)nc1	19*	TTR inh HuH7=-4;TTR up confirm=1
CSC1=NCCN1C(=O)Cc1ccc(F)cc1	10*	TTR inh HuH7=-2;TTR up confirm=-1
CCC/C(=N\NC(=O)c1ccccc1C)c1ccccc1	10*	TTR inh HuH7=4;TTR up confirm=-1
CCC[C@H]1[C@@H](OC(=O)NCc2ccccc2)CC[C@@]23CCCN2C(=O)CCC[C@@H]13	3
CC(C)COc1ccc(CNC(=S)N/N=C/c2ccc([N+](=O)[O-])cc2)cc1	11*	TTR inh HuH7=7;TTR up confirm=-1
CCN1CCN(CCCNC(=O)c2ccc(CS(=O)c3ccc(Br)cc3)o2)CC1 (configuration not stated)	-1
O=C(COC(=O)c1cc2ccccc2cc1O)NC(=O)NCc1ccco1	-1
CCCCn1c(SCC(=O)Nc2cc(C)on2)nc2cc(S(N)(=O)=O)ccc21	1
CCCc1cc(=O)[nH]c(SCC(=O)Nc2ccc3ccccc3c2)n1	1
SMILES	TTR transcr act	others
COc1ccc(NC2CCCN(C(=O)CN3CCOC3=O)C2)cc1 (configuration not stated)	-2
O=C(NC12CC3CC(CC(C3)C1)C2)c1ccco1	-1
CC1CCN(CC(=O)NCCc2ccc(F)cc2)CC1	-1
C[C@@]12C(=O)NCC(=O)N1[C@@H]1c3cc(Br)ccc3OC[C@@H]1[C@@H]2c1ccccc1	-4
Cc1nc2ccccc2n1-c1ccccc1	0
O=C(CN1CCN(CC(=O)Nc2ccc(Cl)cc2)CC1)Nc1ccc(F)cc1	11*	TTR inh HuH7=-1;TTR up confirm=0
Cc1ccc(C(=O)Nc2c(N)nc(SCC(=O)Nc3cc(C)on3)[nH]c2=O)cc1	0
Cc1cc(OC(=O)c2c(C)cc(OC(=O)c3c(C)cc(O)cc3O)cc2O)cc(O)c1C(=O)O	2
C=C1CCc2c([nH]c3ccc(OCC(C)C)cc23)C1=O	-7
COc1ccc(NC(=O)c2cc(-c3cc(Cl)ccc3C)n[nH]2)c(OC)c1	-3
CN(C)[C@H]1CCN(c2cccc3c2S(=O)(=O)N2CC[C@@H](C2)O3)C1	1
CN1CC(=O)N2[C@@H](C[C@]3(c4c[nH]c5ccccc45)c4ccccc4N(S(=O)(=O)c4ccccc4)[C@H]23)C1=O	0
CCOC(=O)C1C(=O)CC(C)(O)C(C(=O)OCC)C1c1ccc(OC)cc1 (configuration not stated)	-1
CN(C)CCC1(C2=CCCC2)CC/C(=C/c2ccc(Cl)cc2)C1=O (configuration not stated)	0
C[C@H](CO)N1C[C@H](C)[C@@H](CN(C)C(=O)Nc2ccc(C(F)(F)F)cc2)Oc2ccc(NS(=O)(=O)c3ccccc3)cc2C1=O	3
CC(C)Cn1cnc2c1c(=O)n(CC(=O)N(C)C)c(=O)n2Cc1ccccc1	0
Cc1cc(NC(=O)CCC(=O)N(Cc2ccco2)C2(C(=O)NC3CCCC3)CCCCC2C)no1 (configuration not stated)	0
CCOC(=O)C1=C(C)NC(=S)NC1c1ccc(OC(=O)c2ccco2)cc1 (configuration not stated)	-1
O=C(CC1C(=O)Nc2ccccc2N1CC(=O)N1CCCC1)Nc1ccc(Br)cc1 (configuration not stated)	-1
NC(=O)C1CCN(c2nc(-c3ccc(N)cc3)cs2)CC1	1
CCOC(=O)C1=C(C)NC(C)=C(C(=O)OC)C1c1ccco1 (configuration not stated)	12*	TTR inh HuH7=-22;TTR up confirm=2
COc1ccccc1NC(=O)NNC(=O)c1cc2ccccc2cc1O	0
COc1ccc(NC(=O)CSc2nc3c(c(=O)n2-c2ccc(F)cc2)SCC3)c(OC)c1	15*	TTR inh HuH7=-10;TTR up confirm=0
Cc1ccc(N2C(=O)C3CCCN3C2=S)cc1 (configuration not stated)	0
Cc1ccc2nc(-c3sc4nc(C)ccc4c3N)[nH]c2c1	-2
SMILES	TTR transcr act	others
CCCCC(Sc1nc(N)c(NC(=O)c2ccc(OCC)cc2)c(=O)[nH]1)C(=O)O (configuration not stated)	1
Cc1cc(C)c(C)c(OCC(=O)O/N=C(\N)c2ccncc2)c1	0
O=C(NC1CCCC1)C(c1ccccn1)N(Cc1ccccc1F)C(=O)c1csnn1 (configuration not stated)	0
C[C@H]1[C@H](NC(=O)c2ccc(C(F)(F)F)cc2)CC[C@@]23CCCN2C(=O)CCC[C@@H]13	1
CC(C)C[C@H](NC1(C(=O)NC2CCCCC2)CCCCC1)C(=O)NCC(c1ccccc1)c1ccccc1	2
COC(=O)[C@]12C[C@H](CC(=O)NCc3cccc(C(F)(F)F)c3)C(=O)N(Cc3ccc(Cl)cc3Cl)C1=C[C@H](C(C)C)O[C@@H]2C1CC1	0
CC(C)(C)c1ccc(S(=O)(=O)N2CCN(Cc3cc4c(cc3O)OCO4)CC2)cc1	15*	TTR inh HuH7=-7;TTR up confirm=1
Cc1ccccc1OCCn1c(=S)[nH]c2ccccc21	-1
CCOC(=O)CSc1nc(C)[nH]c1[N+](=O)[O-]	10*	TTR inh HuH7=-6;TTR up confirm=-1
Cc1ccccc1CN1CCCCC(NC(=O)c2c(F)cccc2F)C1=O (configuration not stated)	3
COc1ccc(C(=O)N2CCC(=O)N(C(CO)Cc3ccccc3)CC2)cc1 (configuration not stated)	13*	TTR inh HuH7=-10;TTR up confirm=0
N#C/C(=C\c1ccccc1OCC(=O)O)c1nc2ccccc2[nH]1	-1
CCC(=O)Nc1ccc(Cl)cc1C(=O)c1ccc[nH]1	0
CS(=O)(=O)N(C(=O)NC(=O)NC12CC3CC(CC(C3)C1)C2)C1CCCCC1	2
